Inconclusive results are not listed. Activity calls are given as the source filed them. Calls follow the shape of the dose curve; as a rule, active = well fitted cell-killing curve with a large enough effect; inconclusive = small, poorly fitted or top-dose-only effect; inactive = flat fitted curve, though single readings scatter.
experiment: Quantitative highthroughput screen to assess conditional lethalithy of NOMO1 cells grown in RPMI1640 with dialyzed fetal bovine serum (RPMI+ds) (AID 1963877); settings: NOMO1 in RPMI+dialyzed FBS viability, ATP luminescence, 48 h; series mostly up to 45.8 µM; viability: at the top concentration; also: nearly all actives have a fitted effect of over 30% in size
Source text: Assay Provider: Jason Cantor Ph.D.
Department of Biochemistry
University of Wisconsin-Madison, Madison, WI, USA
Chemical screening studies have identified drug sensitivities across hundreds of cancer cell lines but most putative therapeutics fail to translate. Discovery and development of drug candidates in models that more accurately reflect nutrient levels in human blood is a major challenge. Here we performed high-throughput screens in conventional versus Human Plasma-Like Medium (HPLM) to identify compounds that were "missed" when screening using the artificial culture condition. Sets of conditional anticancer compounds spanned phases of clinical development and included non-oncology drugs were assessed. […] We also traced conditional phenotypes for several chemotherapeutics to availability of HPLM-specific metabolites and confirmed others for compounds whose reported targets are encoded by nonessential genes. Our findings establish generalizable strategies for exploiting conditional lethality in HPLM to reveal therapeutic candidates and mechanisms of action in cancer cells.
Described herein are the results of each viability screens against three cell lines: NOMO1 (an acute myeloid leukemia cell line); P12-Ichikawa (a T-cell acute lymphoblastic leukemia); and SEM (a B-cell ALL). Each assay was screened using 3 different cell culture media: homemade human plasma-Like medium with 10% dialyzed fetal bovine serum (HPLM+ds); RPMI1640 with 10% untreated FBS and 5mM glucose (RPMI+s); and RPMI1640 with 10% dialyzed fetal bovine serum and 5 mM glucose (RPMI+ds).
PROTOCOL TABLE (as described by Inglese J, Shamu CE and Guy RK. 2007)
SEQUENCE No. (e.g., 1, 2, 3, etc.); […] (e.g., Cells, Incubation, Reagent, etc.); VALUE and DESCRIPTION.
1; Cells; 5 uL; white, solid bottom 1536-well Greiner assay plate.
2; Compounds; 23 nL; Kalypsis pin tool (Wako USA) equipped with a 1536-well pin head to transfer to the assay plates.
3; Incubation; 48 hours; 37C incubation.
4; Reagent; 3 uL; CellTiter Glo (Promega).
5; Incubation; 5 min, room temperature
6; Detection; Luminescence, Viewlux PerkinElmer.
NOTES (numbers refer to Sequence numbers above)
1. Briefly, 5 ul of cell reagent was dispensed using a Multidrop Combi Dispenser. The NOMO1 and SEM cells were plated at 500 cells/well and the P12-Ichikawa line at 1000 cells/well.
2. After seeding the cells, 23 nL of MIPE 4.1 library compounds (in DMSO) were added to each plate using a Kalypsys 1536 Pintool dispenser. Bortezomib at final concentration of […] and DMSO were added to each plate as positive and negative controls respectively. For each screen, MIPE 4.1 compounds were added over an eleven-point concentration range […] in 3-fold dilutions.
3. Each plate was covered with a stainless steel gasketed lid to prevent evaporation and incubated for 48 hour at 37C, 95% relative humidity, and 5% CO2.
4-5. Three microliter CellTilter-GloTM luminescent substrate mix (Promega) reagent was added to the assay plate and incubated at room temperature for 5 min.
6. The luminescence signal was measured using a ViewLux (PerkinElmer) multiplate reader with a 2 second exposure time per plate. Data for each compound were normalized as percent viability such that measurements for DMSO and the empty well controls in each plate were defined as 100% and 0%, respectively.
Potency is read from the fitted curve at half-maximal effect.

Row | SMILES | viability | Potency
1 | C[C@@H]1CC[C@H]2[C@@H](C)C(=O)O[C@@H]3O[C@@]4(C)CC[C@H]1[C@]32OO4 | 103% (inactive) | –
2 | Cc1c(N)nc([C@H](CC(N)=O)NC[C@@H](N)C(N)=O)nc1C(=O)N[C@H](C(=O)N[C@@H](C)[C@H](O)[C@@H](C)C(=O)N[C@@H](C(=O)NCCc1nc(-c2nc(C(=O)NCCC[S+](C)C)cs2)cs1)[C@@H](C)O)C(O[C@H]1O[C@H](CO)[C@H](O)[C@@H](O)[C@@H]1O[C@H]1O[C@H](CO)[C@@H](O)[C@H](OC(N)=O)[C@H]1O)c1cnc[nH]1 (stereo not given in full) | – | 2640 nM (active)
3 | Cc1sc2c(c1C)C(c1ccc(Cl)cc1)=N[C@@H](CC(=O)OC(C)(C)C)c1nnc(C)n1-2 | – | 372 nM (active)
4 | O=C1C=CC[C@@H]2[C@H]3CCCN4CCC[C@@H](CN12)[C@@H]34 | 94.2% (inactive) | –
5 | c1cc2c(cc1[C@H]1OC[C@H]3[C@H]1CO[C@H]3c1ccc3c(c1)OCO3)OCO2 | 98.2% (inactive) | –
6 | CC1(N2CCC(n3c([C@@H]4CCCNC4)nc4ccccc43)CC2)CCCCCCC1 | – | 16600 nM (active)
7 | CSCC[C@@H](NC(=O)[C@@H](Cc1ccccc1)NC(=O)CNC(=O)CNC(=O)[C@@H](N)Cc1ccc(O)cc1)C(=O)O | 112% (inactive) | –
8 | COC1=CC(C)=C[C@@H](C)[C@@H](O)[C@@H](C)CC(C)=CC=C[C@H](OC)[C@H]([C@@H](C)[C@@H](O)[C@H](C)[C@@]2(O)C[C@@H](O)[C@H](C)[C@@H](C(C)C)O2)OC1=O | – | 74.3 nM (active)
9 | C[C@]12CCC(=O)C(O)=C1CC[C@@H]1[C@H]3CCC(=O)[C@@]3(C)CC[C@@H]12 | 94% (inactive) | –
10 | Cc1nc(-c2ccc(-c3ccc(C(=O)N4CCc5cc6c(cc54)C4(CCN(C)CC4)CO6)cc3)c(C)c2)no1 | 98.8% (inactive) | –
11 | COc1cccc2c1[C@]13CCN(CC4CC4)[C@H](C2)[C@]1(OC)CCC(=O)C3 | 88.8% (inactive) | –
12 | CC(C)CC(N(C)C)C1(c2ccc(Cl)cc2)CCC1 (stereo not given) | 98.7% (inactive) | –
13 | C[C@H]1CCCC=CC2C[C@H](O)C[C@@H]2[C@H](O)C=CC(=O)O1 (stereo not given in full) | – | 1.2 nM (active)
14 | C[C@]12CCC(=O)C=C1CC[C@@H]1[C@H]3CC[C@](C)(O)[C@@]3(C)CC[C@@H]12 | 99.7% [at 92.2 µM] (inactive) | –
15 | O=c1[nH]c2ccccc2n1C1CCN(Cc2ccc(-c3[nH]c4cc5ncnc5cc4nc3-c3ccccc3)cc2)CC1 | 92% (inactive) | –
16 | COc1ccc2c(c1OC)CN1CCc3cc4c(cc3C1C2)OCO4 (stereo not given) | – | 1660 nM (active)
17 | O=C(O)c1nn(Cc2ccc(Cl)cc2Cl)c2ccccc12 | 97.2% (inactive) | –
18 | CC(=O)Nc1ccc(OC[C@](C)(O)C(=O)Nc2ccc([N+](=O)[O-])c(C(F)(F)F)c2)cc1 | 90.7% (inactive) | –
19 | O=[N+]([O-])c1ncc[nH]1 | 108% (inactive) | –
20 | Oc1ccc2c3c1O[C@H]1c4[nH]c5c(c4C[C@@]4(O)[C@@H](C2)N(CC2CC2)CC[C@]314)C[C@@]1(O)[C@H]2Cc3ccc(O)c4c3[C@@]1(CCN2CC1CC1)[C@H]5O4 | 101% (inactive) | –

Row | SMILES | viability | Potency
21 | COC(=O)[C@@H](N)CCCN=C(N)N[N+](=O)[O-] | 110% (inactive) | –
22 | CCc1c(C(=O)C(N)=O)c2c(OCC(=O)O)cccc2n1Cc1ccccc1 | 109% (inactive) | –
23 | C[C@@H]1C[C@@H]([C@H](O)CC2CC(=O)NC(=O)C2)C(=O)[C@@H](C)C1 | – | 1660 nM (active)
24 | C[C@@H]1CC[C@@]2(OC1)O[C@H]1C[C@H]3[C@@H]4CC=C5C[C@@H](O[C@@H]6O[C@H](CO)[C@@H](O[C@@H]7O[C@@H](C)[C@H](O)[C@@H](O)[C@@H]7O)[C@H](O)[C@@H]6O[C@@H]6O[C@@H](C)[C@H](O)[C@@H](O)[C@@H]6O)CC[C@]5(C)[C@@H]4CC[C@]3(C)[C@@H]1[C@H]2C | – | 23500 nM (active)
25 | CC(C)(C)c1cc(C=C(C#N)C#N)cc(Br)c1O | 92.5% (inactive) | –
26 | CCOP(=O)(OCC)C(C)NC(=O)N(CCCl)N=O (stereo not given) | 102% (inactive) | –
27 | C[C@]12Cc3cn[nH]c3C[C@@H]1CC[C@@H]1[C@H]2CC[C@@]2(C)[C@H]1CC[C@]2(C)O | 101% (inactive) | –
28 | CN[C@@H]1Cc2cccc3[nH]c(=O)n(c23)C1 | 97.8% (inactive) | –
29 | COC[C@H]1OC(=O)c2coc3c2[C@@]1(C)C1=C(C3=O)[C@@H]2CC[C@H](O)[C@@]2(C)C[C@@H]1OC(C)=O | 76.9% (inactive) | –
30 | C=CCON=C(C[C@H]1O[C@@H]2O[C@]3(C)CC[C@@H]4[C@H](C)CC[C@@H]([C@H]1C)[C@@]24OO3)[C@H]1O[C@@H]2O[C@]3(C)CC[C@H]4[C@H](C)CC[C@@H]([C@@H]1C)[C@@]24OO3 | – | 743 nM (active)
31 | C[C@H]([C@H](O)CCC(C)(C)O)[C@H]1CC[C@@]2(O)C3=CC(=O)[C@@H]4C[C@@H](O)[C@@H](O)C[C@]4(C)[C@@H]3CC[C@]12C | 98.5% (inactive) | –
32 | CC1=C2C[C@@H]3[C@@H](CC=C4C[C@@H](O)CC[C@@]43C)[C@@H]2CC[C@]12O[C@H]1C[C@H](C)CN[C@H]1[C@H]2C | 85.7% (inactive) | –
33 | COc1cc(C(=O)N2CC[C@@H](O)[C@@H](N)C2)cc2nc(-c3cc4ccccc4n3CC3CC3)n(C)c12 | – | 1170 nM (active)
34 | CC(=O)O[C@@]12CO[C@H]1C[C@H](O)[C@@]1(C)C(=O)[C@H](O)C3=C(C)[C@@H](O)C[C@@](O)([C@@H](OC(=O)c4ccccc4)[C@@H]21)C3(C)C | – | 13200 nM (active)
35 | O=C(O)CNC(=O)c1c(O)c2ccccc2n(Cc2ccccc2)c1=O | 87.8% (inactive) | –
36 | COc1cc2cc(c1Cl)N(C)C(=O)C[C@H](OC(=O)C(C)C)[C@]1(C)O[C@H]1[C@H](C)[C@@H]1C[C@@](O)(NC(=O)O1)[C@H](OC)C=CC=C(C)C2 | 9.16% (inactive) | –
37 | C#CCN(C)[C@H](C)Cc1ccccc1 | 99.9% (inactive) | –
38 | CN(C)[C@@H]1C(=O)C(C(N)=O)=C(O)[C@@]2(O)C(=O)C3=C(O)c4c(O)cccc4[C@@](C)(O)[C@H]3C[C@@H]12 | 96% (inactive) | –
39 | CC(O)=C(C#N)C(=O)Nc1cc(Br)ccc1Br | 95.3% (inactive) | –
40 | O=C(O)C(=O)c1cn(Cc2ccccc2)c2ccc(-c3ccc(OC(F)(F)F)cc3)cc12 | 93.2% (inactive) | –

From PubChem BioAssay (NCATS)
